Screening results (PubChem BioAssay)
BoNT-A LC inh2: BoNT A light chain protease inhibition; multiplex microsphere protease substrate cleavage, flow cytometry; inhibition, % at 10 µM; hit rate 0.17% among 360,000; AID 588499
Bead autofluor: flagged as autofluorescent in microsphere protease counterscreen | compound autofluorescence counterscreen, microsphere flow cytometry; hits give high values | fluorescence intensity (test concentration not listed) | hit rate 3.1% among 360,000 | AID 624483; in the data active = fluorescence intensity above about 16000; inconclusive = no clear call, values can overlap the other calls
BoNT F protease: blocks Botulinum neurotoxin F light chain protease; Multiplex microsphere protease cleavage assay, flow cytometry; inhibition, % at 10 µM; hit rate 0.22% among 360,000; in the data active = inhibition above about 35%, passing the limit was not always enough; inconclusive = no clear call, values can overlap the other calls
Anthrax LF inh2: inhibitors of Bacillus anthracis lethal factor protease; P15917; multiplex microsphere protease cleavage assay, LF; inhibition, % at 10 µM; hit rate 0.12% among 360,000; AID 588501
Target sequence (P15917 whole entry, looked up): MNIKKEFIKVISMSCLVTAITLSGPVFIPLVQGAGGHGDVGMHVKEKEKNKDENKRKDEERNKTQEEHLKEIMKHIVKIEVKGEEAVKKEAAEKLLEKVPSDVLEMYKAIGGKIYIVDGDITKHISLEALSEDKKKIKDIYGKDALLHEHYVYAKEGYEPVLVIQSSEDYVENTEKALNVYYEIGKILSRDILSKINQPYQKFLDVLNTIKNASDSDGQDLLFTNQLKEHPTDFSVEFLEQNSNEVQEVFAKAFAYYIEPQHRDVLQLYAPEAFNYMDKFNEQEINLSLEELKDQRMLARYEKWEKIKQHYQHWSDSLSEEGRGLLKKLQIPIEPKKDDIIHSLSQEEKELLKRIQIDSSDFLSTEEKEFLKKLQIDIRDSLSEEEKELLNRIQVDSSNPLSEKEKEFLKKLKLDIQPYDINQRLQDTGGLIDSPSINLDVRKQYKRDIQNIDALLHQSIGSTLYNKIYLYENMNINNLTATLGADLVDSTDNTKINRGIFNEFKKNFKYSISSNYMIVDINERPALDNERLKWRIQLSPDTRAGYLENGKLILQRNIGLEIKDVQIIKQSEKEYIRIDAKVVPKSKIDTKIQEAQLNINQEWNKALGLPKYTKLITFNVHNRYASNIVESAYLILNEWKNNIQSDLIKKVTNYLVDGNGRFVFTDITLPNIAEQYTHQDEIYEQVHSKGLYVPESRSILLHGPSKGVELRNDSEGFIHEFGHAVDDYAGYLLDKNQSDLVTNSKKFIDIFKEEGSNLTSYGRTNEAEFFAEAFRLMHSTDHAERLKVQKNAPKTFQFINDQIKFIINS
Hits are given with their value. An excerpt weighted towards active compounds, which were near 3.5% of everything screened. Rule as the data show it, unless noted: active = inhibition above about 30%; inconclusive = no clear call, values can overlap the other calls; inactive = below that.

How did COCCNC(=O)c1ccc2c(c1)NC(=O)CS2 do in these assays?
BoNT-A LC inh2: inactive; Bead autofluor: 19046; BoNT F protease: inactive; Anthrax LF inh2: inactive

Results for COC(=O)CSc1nnc(-c2ccc(S(=O)(=O)NCc3ccccc3Cl)cc2)o1 ?
BoNT-A LC inh2: inactive; Bead autofluor: 21867; BoNT F protease: inactive; Anthrax LF inh2: inactive

How did O=C(NCc1ccccc1)c1cc(C2COCCN2C(=O)OCCF)on1 (configuration not stated) do in these assays?
BoNT-A LC inh2: inactive; Bead autofluor: inactive; BoNT F protease: inactive; Anthrax LF inh2: inactive

How did COc1ccc(S(=O)(=O)N(CC(=O)NCc2ccncc2)Cc2ccccc2)cc1 do in these assays?
BoNT-A LC inh2: inactive; Bead autofluor: inactive; BoNT F protease: inactive; Anthrax LF inh2: inactive

Results for N#CCC1c2ccccc2CCN1C(=O)Nc1ccc(Cl)cc1 (configuration not stated) ?
BoNT-A LC inh2: inactive; Bead autofluor: inactive; BoNT F protease: inactive; Anthrax LF inh2: inactive

Results for COc1ccccc1CC(=O)Nc1cc2oc3ccccc3c2cc1OC ?
BoNT-A LC inh2: inactive; Bead autofluor: inactive; BoNT F protease: 34.5; Anthrax LF inh2: inactive

Results for Cc1ccc(C)n1-c1ccc(C(=O)N2CCOCC2)cc1 ?
BoNT-A LC inh2: inconclusive; Bead autofluor: 22385; BoNT F protease: inactive; Anthrax LF inh2: inactive

How did CCCCNC(=O)c1ccc(CS(=O)(=O)c2ccc(OC)cc2)o1 do in these assays?
BoNT-A LC inh2: inactive; Bead autofluor: inactive; BoNT F protease: inactive; Anthrax LF inh2: inactive

What do the screens show for `Cc1ccc(C2=NN(C(=O)CCCC(=O)O)C(c3ccc4c(c3)OCO4)C2)cc1` (configuration not stated)?
BoNT-A LC inh2: inactive; Bead autofluor: inactive; BoNT F protease: inactive; Anthrax LF inh2: inactive

What do the screens show for `CCOC(=O)c1ccc(Oc2nc(NC)nc(SC)n2)cc1`?
BoNT-A LC inh2: inactive; Bead autofluor: inactive; BoNT F protease: inactive; Anthrax LF inh2: inactive

Results for CC1CCC(C(=O)c2c(O)c3ccccc3oc2=O)CC1 (configuration not stated) ?
BoNT-A LC inh2: inactive; Bead autofluor: 20872; BoNT F protease: inactive; Anthrax LF inh2: inactive

Results for COc1ccc(-c2ccc(SCC(=O)NCc3ccco3)nn2)cc1 ?
BoNT-A LC inh2: inactive; Bead autofluor: 24470; BoNT F protease: inactive; Anthrax LF inh2: inactive

How did COC(=O)c1sccc1NC(=O)c1ccc(Br)s1 do in these assays?
BoNT-A LC inh2: inactive; Bead autofluor: 22720; BoNT F protease: inactive; Anthrax LF inh2: inactive

How did O=[N+]([O-])c1ccc(COP(=O)(O)OCc2ccc([N+](=O)[O-])cc2)cc1 do in these assays?
BoNT-A LC inh2: inactive; Bead autofluor: inactive; BoNT F protease: inactive; Anthrax LF inh2: inactive

What do the screens show for `O=C(Cn1[nH]c(=O)c2ccccc2c1=O)NC1CCCCCC1`?
BoNT-A LC inh2: inactive; Bead autofluor: inactive; BoNT F protease: inactive; Anthrax LF inh2: inactive

What do the screens show for `CCc1nc2ccc(C(=O)NCCCN3CCCC3=O)cn2c1N(C=O)CC`?
BoNT-A LC inh2: inactive; Bead autofluor: inactive; BoNT F protease: inactive; Anthrax LF inh2: inactive

What do the screens show for `O=S(=O)(c1ccc2c(c1)OCCO2)N1CCC(c2nc3ccccc3[nH]2)CC1`?
BoNT-A LC inh2: inactive; Bead autofluor: 22441; BoNT F protease: inactive; Anthrax LF inh2: inactive

Results for Cc1nnc(SCC(=O)Nc2ccc3c(c2)OCCO3)s1 ?
BoNT-A LC inh2: inactive; Bead autofluor: 21759; BoNT F protease: inactive; Anthrax LF inh2: inactive

Results for CSc1ccccc1NC(=O)c1cc(-c2cccs2)on1 ?
BoNT-A LC inh2: inconclusive; Bead autofluor: 24196; BoNT F protease: inactive; Anthrax LF inh2: inactive

What do the screens show for `CN(C(=O)c1ccccc1OCc1ccc(F)cc1)c1c(N)n(Cc2ccccc2)c(=O)[nH]c1=O`?
BoNT-A LC inh2: inactive; Bead autofluor: inactive; BoNT F protease: inactive; Anthrax LF inh2: inactive

Results for CC1(C)CC(=O)C=C(NCc2ccc(C(=O)O)cc2)C1 ?
BoNT-A LC inh2: inactive; Bead autofluor: inconclusive; BoNT F protease: inactive; Anthrax LF inh2: inactive

How did COc1cccc2cc(C(=O)C3=C(O)C(=O)N(CCN(C)C)C3c3ccc(Cl)cc3)oc12 (configuration not stated) do in these assays?
BoNT-A LC inh2: inconclusive; Bead autofluor: inactive; BoNT F protease: inconclusive; Anthrax LF inh2: 30.3

What do the screens show for `CC(=O)Oc1ccc(N2C(=O)CCC2=O)cc1`?
BoNT-A LC inh2: inactive; Bead autofluor: inactive; BoNT F protease: inconclusive; Anthrax LF inh2: inactive

What do the screens show for `C=CCc1cccc(/C=N/NC(=O)c2ccc3nc[nH]c3c2)c1O`?
BoNT-A LC inh2: inactive; Bead autofluor: inactive; BoNT F protease: inactive; Anthrax LF inh2: inactive

How did COc1cc2[nH]cc(C(=O)NCCc3ccccc3)c(=O)c2cc1OC do in these assays?
BoNT-A LC inh2: inactive; Bead autofluor: 17186; BoNT F protease: inactive; Anthrax LF inh2: inactive

Results for CCCc1nc2n[nH]c(N)c2c2c1COC(C)(C)C2 ?
BoNT-A LC inh2: inactive; Bead autofluor: 21384; BoNT F protease: inactive; Anthrax LF inh2: inactive

How did Cc1ccc2[nH]c(=O)c(CN(Cc3cccs3)Cc3nnnn3Cc3ccccc3)cc2c1 do in these assays?
BoNT-A LC inh2: inactive; Bead autofluor: inactive; BoNT F protease: inactive; Anthrax LF inh2: inactive

Results for CC(C)n1cnc2cc(NCc3ccccn3)ccc21 ?
BoNT-A LC inh2: inactive; Bead autofluor: 20604; BoNT F protease: inactive; Anthrax LF inh2: inactive

Results for CCC1CCCCN1CCNS(=O)(=O)c1ccc2c(c1)oc(=O)n2C (configuration not stated) ?
BoNT-A LC inh2: inactive; Bead autofluor: inactive; BoNT F protease: inactive; Anthrax LF inh2: inactive

How did CC(=O)c1c(N2CCN(Cc3ccccc3)CC2)nc(=S)n(Cc2ccccc2)c1C do in these assays?
BoNT-A LC inh2: 42; Bead autofluor: inactive; BoNT F protease: inactive; Anthrax LF inh2: inactive

What do the screens show for `Cc1ccc(-c2noc(CNc3ccccc3)n2)cc1`?
BoNT-A LC inh2: inconclusive; Bead autofluor: 21856; BoNT F protease: inactive; Anthrax LF inh2: inactive

What do the screens show for `CCOC(=O)[C@]12CCC=C1N(Cc1ccc3c(c1)OCO3)C(=O)[C@H](CC(=O)NCC1CCCCC1)C2`?
BoNT-A LC inh2: inactive; Bead autofluor: inactive; BoNT F protease: inactive; Anthrax LF inh2: inactive

How did Cc1cc(C(=O)N2CCC3(CC2)OCCO3)no1 do in these assays?
BoNT-A LC inh2: inactive; Bead autofluor: inactive; BoNT F protease: inactive; Anthrax LF inh2: inactive

How did COc1ccc(C(=O)OC2C(OC)OCC(O)C2O)cc1 (configuration not stated) do in these assays?
BoNT-A LC inh2: inactive; Bead autofluor: inactive; BoNT F protease: inactive; Anthrax LF inh2: inactive

What do the screens show for `COc1c(C)cc(S(=O)(=O)N2CCCC2)c(C)c1C`?
BoNT-A LC inh2: inactive; Bead autofluor: 17139; BoNT F protease: inactive; Anthrax LF inh2: inactive

What do the screens show for `COc1ccccc1N1CCN(C(=O)CSc2nc(C)cc(=O)[nH]2)CC1`?
BoNT-A LC inh2: inactive; Bead autofluor: 17183; BoNT F protease: inactive; Anthrax LF inh2: inactive

What do the screens show for `CN(CC(=O)Nc1ccccc1C(=O)N1CCCC1)S(=O)(=O)c1ccc(Cl)cc1`?
BoNT-A LC inh2: inactive; Bead autofluor: 24313; BoNT F protease: inactive; Anthrax LF inh2: inactive

What do the screens show for `Cn1nccc1C(=O)OCC(=O)Nc1nc(-c2ccccc2)cs1`?
BoNT-A LC inh2: inconclusive; Bead autofluor: 22484; BoNT F protease: inactive; Anthrax LF inh2: inactive

What do the screens show for `Cc1ccc(-n2nnnc2-c2ccco2)cc1`?
BoNT-A LC inh2: inactive; Bead autofluor: inactive; BoNT F protease: inactive; Anthrax LF inh2: inactive
